Broadly, the AC50 is the midpoint of the concentration-response curve, whichever way the signal moves.

SMILES strings stand for the structures. Records with an inconclusive call do not appear. Activity calls are given as the source filed them. The calls were made as follows: active = hit-call score of the fitted dose curve at least 0.9, where 1 is the maximum; inconclusive = response in the unintended direction; inactive = score below 0.9.

Read-out in the test: Cytochrome P450 2B6 (Homo sapiens) (UniProt P20813)
Put plainly: CLD_CYP2B6_24hr: CellzDirect (CLD) Gene Expression Assay for xenobiotic metabolism (CYP2B6) at 24 hours (AID 2283686). As for the experimental part:
CLD_24hr is a cell-based, multiplexed-readout assay that uses hepatocyte, a human liver primary cell, with measurements taken at 24 hours after chemical dosing in a 96-well plate.CLD_CYP2B6_24hr is one of 16 assay component(s) measured or calculated from the CLD_24hr assay. It is designed to make measurements of mRNA induction, a form of inducible reporter, as detected with chemiluminescence signals by Quantitative Nuclease Protection Assay (qNPA) technology.Data from the assay component CLD_CYP2B6_24hr was analyzed at the endpoint, CLD_CYP2B6_24hr, in the positive analysis fitting direction relative to DMSO as the negative control and baseline of activity. Using a type of inducible reporter, gain-of-signal activity can be used to understand changes in the reporter gene as they relate to the gene CYP2B6. Furthermore, this assay endpoint can be referred to as a primary readout. To generalize the intended target to other relatable targets, this assay endpoint is annotated to the cyp intended target family, where subfamily is xenobiotic metabolism.
Human hepatocyte cultures were treated daily for two consecutive days with fresh dosing solutions containing appropriate concentrations of the 320 ToxCast chemicals (chemical identities were blinded to CellzDirect and other ToxCast collaborators), vehicle control (0.2% DMSO), and positive control inducers as summarized in Table 1. Due to the large number of treatment groups and chemicals examined, the ToxCast chemicals were divided into two groups (spanning two independent cultures of hepatocytes from separate donor preparations (Hu778: ToxCast plates 1 and 2; Hu776: ToxCast plates 3 and 4). Each preparation of human hepatocyte cultures was treated with respective vehicle control, medium only control, set of six positive controls/reference chemicals for the five hepatic receptor pathways, and a subset of eight of the ToxCast chemicals (indoxacarb, pyrithiobac-sodium, norflurazon, cyhalofop-butyl, methomyl, thiram, acetochlor, and propiconazole). These replicate data, coupled with internal replicates designed within the blinded ToxCast chemical library, provided additional data to evaluate interindividual differences between hepatocyte preparations and their potential impact on chemical profiles.Cell morphology and integrity were evaluated using phase-contrast microscopy as an indicator of hepatocyte cell health (Tyson & Green, 1987). Cultures for each treatment group (i.e., media, vehicle [0.2% DMSO], positive control inducers [multiple concentrations], and the ToxCast chemicals [multiple concentrations]) were observed and cell morphology was assessed relative to vehicle control cultures at each harvest time point (0, 6, 24, or 48 h). […] Images were evaluated at the conclusion of the study to assess changes in cell integrity and account for the effects of chemical exposure on uncharacteristic changes in concentration-dependent gene expression profiles. The results from these determinations of apparent cytotoxicity were annotated (yes/no) alongside the corresponding qNPA data for reference.At the conclusion of each treatment period, hepatocyte cultures (96-well) were washed with 1 volume of HBSS, lysed by addition of 25 ul ArrayPlate lysis buffer (HTG, Tucson, AZ), and 70 ul/well of Denaturation Oil, denatured by incubation at 95C for 10 min, and frozen at approximately -70C until analysis by nuclease protection assay (qNPA) (Roberts et al., 2007). For qNPA analysis, cell lysates were thawed at 50C for approximately 30 min, qNPA probes were added, and samples were incubated at 95C for 10 min to begin the detection process by denaturing the target RNA, dissociating the duplexes and secondary structure hybridization. At the conclusion of the hybridization period, S1 nuclease reagent was added to each sample to digest all nonprotected nucleotides at 50C for 60-90 min. […]
For the molecule `CCC(C)n1c(=O)[nH]c(C)c(Br)c1=O` (stereo not given), the AC50 was 1.56 µM (active).

In the case of `CC(C)N1C(=O)N(c2ccccc2)CSC1=NC(C)(C)C`, the AC50 was 4.23 µM (active).

`C=CCOC(=O)C(C)(C)OC(=O)c1cc(-n2c(=O)cc(C(F)(F)F)n(C)c2=O)ccc1Cl`: the AC50 is 0.173 µM (active).

On to `COC(=O)N(C(=O)N1CO[C@@]2(C(=O)OC)Cc3cc(Cl)ccc3C2=N1)c1ccc(OC(F)(F)F)cc1`, for which the AC50 is 1.9 µM (active).

As for `COCC(=O)N(c1c(C)cccc1C)C(C)C(=O)OC` (stereo not given), the AC50 is 4.09 µM (active).

With `C=C(C)CN(CC)c1c([N+](=O)[O-])cc(C(F)(F)F)cc1[N+](=O)[O-]`, the call was inactive.

In the case of `CC(C)Oc1cccc(NC(=O)c2ccccc2C(F)(F)F)c1`, the AC50 is 4.95 µM (active).

With `Nc1c(Cl)c(F)nc(OCC(=O)O)c1Cl`, the outcome was inactive.

In the case of `CCNP(=S)(OC)O/C(C)=C/C(=O)OC(C)C` (stereo not given), the AC50 was 0.981 µM (active).

On to `CC(C)(C)C(=O)C(Oc1ccc(Cl)cc1)n1cncn1` (stereo not given), for which the AC50 is 4.5 µM (active).

As to `CC1(C)CON(Cc2ccccc2Cl)C1=O`, the AC50 was 20 µM (active).

With `CCN(CC)C(=O)C(C)Oc1cccc2ccccc12` (stereo not given), the call was inactive.

For `CC(C)=CC1C(C(=O)OCc2coc(Cc3ccccc3)c2)C1(C)C` (stereo not given), the AC50 is 5.63 µM (active).

For `CCSC(=O)N1CCCCCC1`, the AC50 was 0.302 µM (active).

Turning to `CCOC(=O)C(C)OC(=O)c1cc(Oc2ccc(C(F)(F)F)cc2Cl)ccc1[N+](=O)[O-]` (stereo not given), the half-maximal activity concentration (AC50) is 10.3 µM (active).

In the case of `CCCN(CC)CC1COC2(CCC(C(C)(C)C)CC2)O1` (stereo not given), the AC50 was 9.21 µM (active).

Consider `CCOc1nc(F)cc2nc(S(=O)(=O)Nc3c(Cl)cccc3Cl)nn12`, for which the AC50 is 6.27 µM (active).

As to `CCCCC(O)(Cn1cncn1)c1ccc(Cl)cc1Cl` (stereo not given), the half-maximal activity concentration (AC50) is 1.9 µM (active).

With `CNC(=O)N(C)c1nnc(C(C)(C)C)s1`, the molecule was classed as inactive.

Consider `CCN(CC)c1nc(C)cc(OP(=S)(OC)OC)n1`, for which the AC50 was 0.902 µM (active).

On to `Clc1cccc(C(Cl)(Cl)Cl)n1`, for which the AC50 was 0.325 µM (active).

With `Cc1c(COC(=O)[C@@H]2[C@H](/C=C(\Cl)C(F)(F)F)C2(C)C)cccc1-c1ccccc1`, the AC50 is 4.37 µM (active).

Take `CCOP(=O)(OCC)Oc1nc(Cl)c(Cl)cc1Cl`: the AC50 is 0.405 µM (active).

`CNC(=O)Oc1cccc2ccccc12`: the AC50 was 7.28 µM (active).

Take `CCOP(=S)(OCC)Oc1nc(Cl)n(C(C)C)n1`: the AC50 was 0.383 µM (active).

As for `COCC(C)N(C(=O)CCl)c1c(C)csc1C` (stereo not given), the AC50 was 11.9 µM (active).

Take `O=C(O)c1c(Cl)ccc2cc(Cl)cnc12`: the molecule was classed as inactive.

Regarding `CS(=O)(=O)c1cc(C(F)(F)F)ccc1C(=O)c1cnoc1C1CC1`, the AC50 is 6.01 µM (active).

`CC(C)NC(=O)N1CC(=O)N(c2cc(Cl)cc(Cl)c2)C1=O`: the AC50 is 10.4 µM (active).

On to `CCCCC(C#N)(Cn1cncn1)c1ccc(Cl)cc1` (stereo not given), for which the AC50 is 9.62 µM (active).

Consider `CC1(C)C(C(=O)OC(C#N)c2cccc(Oc3ccccc3)c2)C1(C)C` (stereo not given), for which the AC50 is 4.44 µM (active).

Regarding `COc1cc(Cl)c(OC)cc1Cl`, the AC50 is 0.598 µM (active).

For the molecule `Nc1cnn(-c2ccccc2)c(=O)c1Cl`, the outcome was inactive.

With `CC(C)N1C(=O)c2ccccc2NS1(=O)=O`, the molecule was called inactive.

As for `CSC(=O)c1c(C(F)F)nc(C(F)(F)F)c(C(=O)SC)c1CC(C)C`, the AC50 is 1.22 µM (active).

In the case of `COC(=O)c1c(C(F)F)nc(C(F)(F)F)c(C2=NCCS2)c1CC(C)C`, the half-maximal activity concentration (AC50) was 7.48 µM (active).

With `Cc1cnc(C2=NC(C)(C(C)C)C(=O)N2)c(C(=O)O)c1` (stereo not given), the molecule was classed as inactive.

In the case of `O=C(Nc1ccccc1-c1ccc(Cl)cc1)c1cccnc1Cl`, the AC50 was 0.427 µM (active).

As to `N#Cc1c[nH]cc1-c1cccc2c1OC(F)(F)O2`, the AC50 is 3.97 µM (active).

Turning to `CCOc1cc(C(C)(C)C)ccc1C1COC(c2c(F)cccc2F)=N1` (stereo not given), the AC50 was 1.9 µM (active).

(Values after PubChem BioAssay (EPA / NIEHS).)
